Activity calls are given as the source filed them.

Assay [1] can be described thus: optical density shifts of acrAB sulA E. coli – strain DRC41, OD650, 48 h, E. coli filamentation inducer project, primary screen (AID 1152).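 Note: E. coli MC1000 strain DRC41 lacking acrAB efflux pump and sulA.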 The following applies: higher = more signal, called active from +8 up or from −8 down.
Assay [2] can be described thus: probe aLefty1 binding on compound microarray – biochemical, small-molecule microarray, 635/667 nm fluorescence, primary screen (AID 1153).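 Note: score merges spot fluorescence with signal-to-noise ratio from the scanned slide images.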 The following applies: higher = more signal.
Assay [3] in a line: plasmodial surface anion channel blockers, osmotic lysis – cell-based, P. falciparum Indochina, OD700, 1 h, primary screen (AID 1154). The following applies: P. falciparum Indochina infected RBC osmotic lysis, higher = more signal, called active from +8 up or from −8 down.
Assay [4] in a line: plasmodial surface anion channel blockers, osmotic lysis – cell-based, P. falciparum Indochina, OD700, 2 h, primary screen (AID 1155).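 Note: lysis reports solute entry through the parasite surface anion channel PSAC.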 As to conditions: P. falciparum Indochina infected erythrocytes, higher = more signal, called active from +8 up or from −8 down.
Assay [5] is described as follows: changes in parasitized red cell lysis, either direction – P. falciparum Indochina, OD700, 3 h, PSAC antagonist project, primary screen (AID 1156). As to conditions: P. falciparum-infected erythrocytes, osmotic lysis, higher = more signal, called active from +8 up or from −8 down.
Assay [6] can be described thus: plasmodial surface anion channel blockers, osmotic lysis – cell-based, P. falciparum Indochina, OD700, 18 h, primary screen (AID 1157). As to conditions: P. falciparum Indochina infected erythrocytes, osmotic lysis OD700, 18 h; higher = more signal, called active from +8 up or from −8 down.
The nature of assay [7]: S6 kinase pathway phospho-S6 level changes – cell-based, A549, cytoblot, luminescence, serum-stimulated, primary screen (AID 1158).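 Note: serum-stimulated A549 lung adenocarcinoma cells; signal is phosphorylated S6 detected by cytoblot immunostaining with HRP secondary.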 The following applies: 5 h, higher = more signal.
Assay [8] deals with NADPH oxidase 2 (Homo sapiens) (UniProt P04839). Briefly: compounds shifting NOX2 Amplex Red fluorescence – cell-based, HEK293-NOX2, PMA-stimulated, NOX inhibitor project, primary screen (AID 1159). Note: test concentration not given here. The following applies: 45 min, higher = more signal, called active from +8 up or from −8 down.
In assay [9] the target is NADPH oxidase 4 (Homo sapiens) (UniProt Q9NPH5). Briefly: compounds shifting NOX4 Amplex Red fluorescence – cell-based, HEK293-NOX4, tetracycline-induced, NOX inhibitor project, primary screen (AID 1160). The following applies: HEK293-NOX4, Amplex Red H2O2 fluorescence, 45 min; higher = more signal, called active from +8 up or from −8 down.
For assay [10], the target named is NADPH oxidase 5 (Homo sapiens) (UniProt Q96PH1). Briefly: compounds shifting NOX5 Amplex Red fluorescence – cell-based, HEK293-NOX5, NOX inhibitor project, primary screen (AID 1161). The following applies: HEK293-NOX5, ionomycin, 45 min, higher = more signal.
The nature of assay [11]: compound effects on lung adenocarcinoma cell viability – A549, calcein-AM fluorescence, 48 h, basal, profiling panel (AID 1162). Note: test concentration not given here. The following applies: higher = more signal.
Assay [12] can be described thus: compound effects on differentiated 3T3-L1 adipocyte viability – cell-based, 3T3-L1 adipocytes, calcein-AM fluorescence, 48 h, basal, profiling panel (AID 1163). Note: test concentration not given here. As to conditions: 3T3-L1 adipocytes viability, higher = more signal.
Assay [13] in a line: compound effects on hepatocellular carcinoma cell viability – HepG2, calcein-AM fluorescence, 48 h, basal, profiling panel (AID 1164). Note: test concentration not given here. The following applies: higher = more signal.
The nature of assay [14]: compound effects on multiple myeloma cell viability – MM1S, calcein-AM fluorescence, 48 h, basal, profiling panel (AID 1165).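 Note: viability of MM1S multiple myeloma cells under basal unstimulated conditions; test concentration not given here.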 The following applies: higher = more signal.
Assay [15] can be described thus: calcein-AM signal in unstimulated myeloma cells – cell-based, calcein-AM fluorescence, 48 h, PK04 Diversity Set, profiling panel (AID 1166).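 Note: cells grown under basal conditions without added stimulus; test concentration not given here.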 The following applies: RPMI8226 myeloma viability, higher = more signal.
A short description of assay [16]: JC-1 mitochondrial signal, unstimulated HepG2 cells – cell-based, JC-1 fluorescence, 24 h, 100 nL compound, profiling panel (AID 1167). Note: test concentration not given here. As to conditions: HepG2 mitochondrial potential, higher = more signal.
Assay [17] can be described thus: JC-1 mitochondrial signal, unstimulated adipocytes – cell-based, JC-1 fluorescence, 3T3-L1 adipocytes, 24 h, 100 nL compound, profiling panel (AID 1168). Note: test concentration not given here. As to conditions: JC-1 mitochondrial fluorescence, higher = more signal, called active from +8 up or from −8 down.
Assay [18] can be described thus: JC-1 mitochondrial signal, unstimulated myeloma cells – cell-based, JC-1 fluorescence, RPMI8226, 24 h, 100 nL compound, profiling panel (AID 1169). Note: test concentration not given here. As to conditions: JC-1 mitochondrial potential fluorescence, higher = more signal.
Assay [19] is described as follows: JC-1 mitochondrial signal, unstimulated MM1S myeloma – cell-based, JC-1 fluorescence, 24 h, 100 nL compound, profiling panel (AID 1170). Note: test concentration not given here. The following applies: MM1S mitochondrial potential, higher = more signal.
Assay [20] in a line: resazurin metabolic signal in A549 cells – cell-based, resazurin fluorescence, 24 h, PK04 Diversity Set, profiling panel (AID 1171). Note: test concentration not given here. The following applies: A549 viability, higher = more signal, called active from +8 up or from −8 down.

Sequence of NADPH oxidase 2 (Homo sapiens) (P04839 whole entry, looked up): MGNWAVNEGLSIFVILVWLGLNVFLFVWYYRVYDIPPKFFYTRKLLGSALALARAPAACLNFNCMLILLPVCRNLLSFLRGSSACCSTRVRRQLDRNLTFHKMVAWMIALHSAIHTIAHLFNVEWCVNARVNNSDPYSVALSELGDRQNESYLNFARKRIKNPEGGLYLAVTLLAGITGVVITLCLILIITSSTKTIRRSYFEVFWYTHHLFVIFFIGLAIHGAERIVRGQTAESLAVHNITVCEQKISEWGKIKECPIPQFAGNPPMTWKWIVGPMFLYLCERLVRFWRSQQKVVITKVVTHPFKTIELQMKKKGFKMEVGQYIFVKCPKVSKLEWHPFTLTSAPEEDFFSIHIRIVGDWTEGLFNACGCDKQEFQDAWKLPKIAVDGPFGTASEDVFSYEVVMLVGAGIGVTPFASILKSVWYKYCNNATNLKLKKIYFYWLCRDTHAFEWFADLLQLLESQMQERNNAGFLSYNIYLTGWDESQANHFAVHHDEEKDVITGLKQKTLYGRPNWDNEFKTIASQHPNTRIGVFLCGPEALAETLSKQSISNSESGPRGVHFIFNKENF
Sequence of NADPH oxidase 5 (Homo sapiens) (Q96PH1 whole entry, looked up): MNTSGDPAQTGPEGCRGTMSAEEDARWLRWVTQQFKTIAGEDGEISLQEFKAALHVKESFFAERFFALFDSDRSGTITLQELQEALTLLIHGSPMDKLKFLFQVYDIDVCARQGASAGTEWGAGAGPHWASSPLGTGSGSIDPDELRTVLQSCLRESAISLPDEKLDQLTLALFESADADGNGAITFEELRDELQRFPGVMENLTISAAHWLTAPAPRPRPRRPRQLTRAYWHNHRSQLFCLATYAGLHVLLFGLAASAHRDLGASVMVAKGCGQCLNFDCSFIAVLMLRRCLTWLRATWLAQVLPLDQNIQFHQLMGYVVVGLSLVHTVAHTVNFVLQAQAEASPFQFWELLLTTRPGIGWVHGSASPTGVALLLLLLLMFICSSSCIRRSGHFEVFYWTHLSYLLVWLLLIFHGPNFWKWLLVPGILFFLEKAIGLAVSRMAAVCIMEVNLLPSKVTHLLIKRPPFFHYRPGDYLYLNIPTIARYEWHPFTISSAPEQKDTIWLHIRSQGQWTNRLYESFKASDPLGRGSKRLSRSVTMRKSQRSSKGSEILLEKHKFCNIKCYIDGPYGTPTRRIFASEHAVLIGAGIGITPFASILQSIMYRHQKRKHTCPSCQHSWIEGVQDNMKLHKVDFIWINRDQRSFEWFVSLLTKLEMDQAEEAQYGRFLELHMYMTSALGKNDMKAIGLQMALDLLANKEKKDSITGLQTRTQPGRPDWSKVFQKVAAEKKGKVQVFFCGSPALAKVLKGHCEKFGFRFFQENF
Sequence of NADPH oxidase 4 (Homo sapiens) (Q9NPH5 whole entry, looked up): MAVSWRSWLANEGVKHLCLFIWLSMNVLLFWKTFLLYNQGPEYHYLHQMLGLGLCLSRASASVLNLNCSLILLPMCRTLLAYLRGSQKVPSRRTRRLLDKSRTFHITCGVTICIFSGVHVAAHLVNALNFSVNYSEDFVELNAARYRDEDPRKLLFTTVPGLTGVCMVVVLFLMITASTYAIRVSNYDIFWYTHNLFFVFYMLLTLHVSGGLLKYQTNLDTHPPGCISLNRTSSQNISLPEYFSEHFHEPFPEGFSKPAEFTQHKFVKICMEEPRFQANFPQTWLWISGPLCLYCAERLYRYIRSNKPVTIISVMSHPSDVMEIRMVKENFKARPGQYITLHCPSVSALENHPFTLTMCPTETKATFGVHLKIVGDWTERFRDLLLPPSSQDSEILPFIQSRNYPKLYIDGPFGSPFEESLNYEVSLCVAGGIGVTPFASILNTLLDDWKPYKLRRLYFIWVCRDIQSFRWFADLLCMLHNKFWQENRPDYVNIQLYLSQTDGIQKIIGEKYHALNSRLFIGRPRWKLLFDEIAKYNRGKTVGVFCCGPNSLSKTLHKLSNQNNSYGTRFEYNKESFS

Regarding `O=C1OCCC=C[C@H]2OC34C=CCN(c5ccc(Cl)cc5)C(=O)[C@H]3N(CCCO)C(=O)[C@@H]4C12` (stereo not given in full), the z-score was 0.565 (inactive) in assay [1]; 0.991 (inactive) in [3]; -0.131 (inactive) in assay [4]; 0.319 (inactive) in [5]; -0.652 (inactive) in [6]; 1.61 in assay [7]. For the same molecule, the z-score in [8] was 0.736 (inactive); in [9], -0.818 (inactive); in assay [10], 0.215; in assay [11], 0.0676; in [12], 1.95; in assay [13], -0.517. In addition, the z-score in assay [14] was 0.435; in assay [15], -1.16; in [16], -0.00501; in assay [17] it was 0.272 (inactive); in [18], -0.21; in assay [19], 0.162. Moreover, in assay [20], the z-score is -0.797 (inactive). This molecule gave a composite z-score in assay [2] of -0.221.

For the molecule `C=CCNC(=O)[C@H]1[C@@H]2C(=O)O[C@@H](c3ccccc3)[C@@H](c3ccccc3)N2[C@@H](c2ccc(O)cc2)[C@]12C(=O)Nc1ccc(C#CCCO)cc12`, the z-score in [1] was 0.605 (inactive); in assay [3], 5.56 (inactive); in assay [4] it was 0.608 (inactive); in [5], -0.763 (inactive); in assay [6], 0.443 (inactive); in [7] it was -0.0803. In addition, the z-score was 0.67 (inactive) in assay [8]; -0.436 (inactive) in assay [9]; 0.603 in assay [10]; 0.838 in [11]; -0.655 in assay [12]; 0.122 in [13]. Besides, the z-score was 0.994 in assay [14]; 0.168 in assay [15]; -0.757 in [16]; 0.651 (inactive) in assay [17]; -0.873 in assay [18]; -0.723 in assay [19]. Further, in assay [20], the z-score is 0.437 (inactive). Also, the composite z-score in assay [2] is 0.117.

Consider `COc1ccc([Si](C)(C)[C@@H]2[C@@H](CCn3cc([C@H](O)c4ccccc4)nn3)O[C@]3(C(=O)N(Cc4cccc(N5CCC5=O)c4)c4ccccc43)[C@H]2C)cc1`, for which the z-score in assay [1] was -0.811 (inactive); in [3] it was 10.4 (active); in assay [4] it was 2.06 (inactive); in [5] it was 0.538 (inactive); in assay [6], 0.989 (inactive); in assay [7], 0.135. Also, the z-score is 0.702 (inactive) in assay [8]; 1.4 (inactive) in [9]; 2.32 in [10]; 0.208 in assay [11]; 0.745 in assay [12]; -0.924 in [13]. The z-score in [14] is -0.6; in assay [15], -0.984; in assay [16], -0.262; in [17], 1.15 (inactive); in assay [18], -0.735; in assay [19], -0.487. Further, the z-score in assay [20] was 0.0773 (inactive). Besides, the composite z-score in assay [2] was -0.144.

On to `CCOC(=O)C1=CC[C@@H](c2ccccc2)N(S(=O)(=O)c2ccc(C)cc2)[C@H]1c1ccc(CC)cc1`, for which the z-score in [1] is -0.688 (inactive); in assay [3], 0.874 (inactive); in [4] it was 0.991 (inactive); in assay [5], -0.862 (inactive); in [6], 0.361 (inactive); in [7], -0.253. Also, the z-score in assay [8] is 0.711 (inactive); in assay [9], 0.029 (inactive); in assay [10], 0.46; in assay [11] it was -0.516; in assay [12], -0.932; in assay [13], -0.217. Besides, the z-score in assay [14] is 0.677; in [15] it was 0.0825; in [16], 5.94; in assay [17], -0.149 (inactive); in assay [18] it was -0.27; in assay [19], -1.84. The z-score in assay [20] is 1.48 (inactive). In addition, the composite z-score in [2] turned out to be 0.166.

As for `CCOC(=O)C1=CC[C@@H](c2ccc(C(F)(F)F)cc2)N(S(=O)(=O)c2ccc(C)cc2)[C@H]1c1ccccc1`, the z-score was -0.734 (inactive) in assay [1]; 1.62 (inactive) in [3]; 1.61 (inactive) in assay [4]; 0.84 (inactive) in [5]; 0.828 (inactive) in assay [6]; -0.356 in [7]. For the same molecule, the z-score is 0.803 (inactive) in [8]; -0.658 (inactive) in assay [9]; -0.601 in assay [10]; -0.664 in assay [11]; -1.01 in [12]; 0.0691 in [13]. The z-score is -2.36 in assay [14]; -1.95 in assay [15]; -1.59 in [16]; 0.154 (inactive) in assay [17]; -1.11 in assay [18]; -3.18 in assay [19]. For the same molecule, the z-score in [20] is 0.138 (inactive). Further, the composite z-score in assay [2] was found to be 0.373.

For `CCOC(=O)C[C@H]1[C@H](OC(=O)c2ccc(-c3ccccc3)cc2)[C@@H](NC(=O)c2ccccc2)c2cc(OCCCO)ccc2N1C(=O)Cc1ccc(OC)cc1`, the z-score in [1] is 0.118 (inactive); in assay [3], 1.93 (inactive); in [4], 0.442 (inactive); in assay [5] it was -0.113 (inactive); in assay [6], 0.41 (inactive); in assay [7], -0.0916. Moreover, the z-score was 1.31 (inactive) in assay [8]; -0.847 (inactive) in [9]; 2.5 in assay [10]; 0.437 in assay [11]; 0.0615 in assay [12]; 0.66 in [13]. Further, the z-score in [14] is -0.536; in [15], -0.345; in assay [16], 2.23; in assay [17] it was 0.285 (inactive); in assay [18], 0.157; in [19], 0.617. Besides, the z-score in assay [20] is -0.0451 (inactive). This molecule yielded a composite z-score in assay [2] of -0.0601.

As to `COc1cc2c(cc1O)C(c1cccs1)N(Cc1ccc([N+](=O)[O-])o1)CC2` (stereo not given), the z-score was 1.9 (inactive) in assay [1]; 25.1 (active) in assay [3]; 7.24 (inactive) in [4]; -0.39 (inactive) in [5]; -0.628 (inactive) in assay [6]; 1.23 in assay [7]. Further, the z-score in [8] was -4.4 (inactive); in [9], -2.58 (inactive); in assay [10], -2.92; in [11], 0.383; in assay [12] it was 0.0975; in assay [13] it was 0.859. Besides, the z-score was 0.647 in assay [14]; 0.174 in assay [15]; -0.771 in assay [16]; 0.627 (inactive) in [17]; -0.185 in [18]; 1.09 in assay [19]. Further, in assay [20], the z-score was -1.63 (inactive). Also, the composite z-score in assay [2] is 0.0161.

In the case of `CO[C@H]1O[C@H](CO)[C@@H](OC(=O)Nc2ccccc2)[C@@H]2OC(=O)[C@@H](Cc3ccc4ccccc4c3)C/C=C/C[C@H](Cc3ccc4ccccc4c3)C(=O)O[C@@H]12`, the z-score was 2.85 (inactive) in [1]; 2.71 (inactive) in assay [3]; -0.0552 (inactive) in assay [4]; -1.94 (inactive) in assay [5]; -1.83 (inactive) in assay [6]; 0.77 in assay [7]. For the same molecule, the z-score in assay [8] was 0.829 (inactive); in assay [9], 0.884 (inactive); in [10] it was -0.542; in assay [11], 0.72; in assay [12], 0.397; in assay [13] it was 0.705. The z-score in assay [14] is -0.268; in [15] it was 0.575; in [16], -1; in assay [17] it was 0.688 (inactive); in assay [18], -0.381; in assay [19] it was -0.135. In addition, the z-score in assay [20] was -2.52 (inactive). Moreover, in [2], the composite z-score is 0.0167.

Consider `COc1ccc([Si](C)(C)[C@H]2[C@H](CCn3cc([C@H](O)c4ccccc4)nn3)O[C@@]3(C(=O)N(C)c4ccccc43)[C@@H]2C)cc1`, for which the z-score in [1] was 0.294 (inactive); in [3] it was 5.08 (inactive); in assay [4], 1.5 (inactive); in [5] it was 0.56 (inactive); in assay [6], 0.866 (inactive); in assay [7], 0.334. Besides, the z-score was -0.0243 (inactive) in assay [8]; 0.0296 (inactive) in assay [9]; -1.24 in assay [10]; 0.239 in assay [11]; -0.233 in [12]; 0.132 in [13]. The z-score in assay [14] is -0.615; in assay [15], -1.79; in assay [16], -0.602; in assay [17], 0.331 (inactive); in [18], -1.16; in assay [19] it was -0.396. Also, the z-score in assay [20] was 0.32 (inactive). The molecule also gave a composite z-score in [2] of 0.573.
